# Rows were chosen to be rich in hits. Some 1.7% of all compounds tested hit in one or more screens of this group.
# PAD4 inh: inhibitors of human PAD4 | recombinant PAD4, RCA probe fluorescence polarization | 330,000 compounds, 0.41% hits | inhibition, % at 6.36 µM | Q9UM07;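 active = percent inhibition above a cutoff equal to the mean of all tested compounds plus 3 SD, cut at about 15% in these data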;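 note: 0% = PAD4 with RCA probe and DMSO and 100% = probe without PAD4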
# GSTO1 counter: GSTO1 inhibition, counter-screen for RBBP9 inhibitors. P78417. recombinant GSTO1, activity-based probe fluorescence polarization. inhibition, % at 5.96 µM. 300,000 compounds, 1.1% hits;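 active = inhibition above the campaign mean inhibition plus 3 SD, cut at about 35% in these data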;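 note: 0% = GSTO1-1 with DMSO and 100% = wells lacking GSTO1-1 enzyme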
# Target sequence (P78417 whole entry, looked up): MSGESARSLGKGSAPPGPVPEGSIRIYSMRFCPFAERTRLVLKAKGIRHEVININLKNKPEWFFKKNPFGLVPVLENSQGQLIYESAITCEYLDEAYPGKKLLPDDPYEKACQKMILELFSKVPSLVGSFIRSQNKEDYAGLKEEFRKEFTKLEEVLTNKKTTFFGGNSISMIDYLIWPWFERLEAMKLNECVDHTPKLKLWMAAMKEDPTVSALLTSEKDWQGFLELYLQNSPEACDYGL
# LYPLA1 inh: LYPLA1 (human) inhibition in PME1 counter-screen. recombinant LYPLA1, FP-Rh probe fluorescence polarization. inhibition, % at 5.9 µM. 320,000 compounds, 0.16% hits;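 active = inhibition above the mean of all tested compounds plus 3 SD, set per campaign, cut at about 14% in these data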;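 note: inhibitors block serine hydrolase probe labeling of LYPLA1 so polarization falls; 0% = enzyme with DMSO and 100% = wells lacking LYPLA1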
# Target sequence (O75608 whole entry, looked up): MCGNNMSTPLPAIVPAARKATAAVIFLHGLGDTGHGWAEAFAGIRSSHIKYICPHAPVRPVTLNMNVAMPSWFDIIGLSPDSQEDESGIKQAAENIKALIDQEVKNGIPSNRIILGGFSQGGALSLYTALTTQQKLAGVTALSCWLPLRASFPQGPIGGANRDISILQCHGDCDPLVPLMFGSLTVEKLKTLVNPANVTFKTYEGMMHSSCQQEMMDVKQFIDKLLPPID
# ZTA DNA inh: blocks Epstein-Barr virus ZTA, an EBNA-1 counter-screen; P03206; ZTA-DNA binding, fluorescence polarization; inhibition, % at 11 µM; 320,000 compounds, 0.15% hits; AID 2234; in the data active = inhibition above about 33%
# EBNA-1 inhibitor: blocks EBNA-1 binding to DNA; EBNA-1 DNA binding, fluorescence polarization; inhibition, % at 14.8 µM; 300,000 compounds, 0.34% hits; AID 1950; in the data active = inhibition above about 28%
# LYPLA2 inh: counter-screen for PME1 inhibitors: inhibitors of human LYPLA2; O95372; recombinant LYPLA2, FP-Rh probe fluorescence polarization; inhibition, % at 5.9 µM; 320,000 compounds, 0.38% hits; AID 2177;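 active = inhibition above the screen-wide mean plus 3 SD, limit set per campaign, cut at about 26% in these data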;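 note: 0% = LYPLA2 with DMSO and 100% = wells lacking LYPLA2 enzyme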
# Starred values were filed as active, the others as inactive; . = no result shown; + = active, no number.
SMILES,PAD4 inh,GSTO1 counter,LYPLA1 inh,ZTA DNA inh,EBNA-1 inhibitor,LYPLA2 inh
COc1ccc(-c2cc(=O)[nH]c(=O)[nH]2)cc1,-4,-11,3,-4,-2,-4
O=C(Nc1ccc2nc(-c3ccco3)c(-c3ccco3)nc2c1)N1CCCCCC1,-12,60*,-15,41*,24,-4
O=C(NNC(=O)c1cc(Cl)ccc1O)c1cccc(S(=O)(=O)N2CCOCC2)c1,-2,37*,-4,7,-10,-7
Cc1ccc(N2C(=O)c3ccccc3C2C(=O)c2cc(C)ccc2O)cc1 (stereo not drawn),5,35*,-3,-21,-2,-8
CCCOc1ccccc1C(=O)Nc1ccc(S(=O)(=O)N2CCN(C)CC2)cc1,1,1,-3,-17,2,-7
C/C(=N\NC(=O)CC1N=C(Cc2ccccc2)NNC1=O)c1ccccc1 (stereo not drawn),-2,4,4,-12,6,4
CCN1CCN(C(=O)/C(=C/c2cccs2)NC(=O)c2ccc(C)c(C)c2)CC1,1,-4,0,14,0,5
Oc1ccc(N=C/C=C/c2ccc(Br)cc2)cc1-c1nc2ccccc2s1,-5,36*,1,0,8,4
O=C(O)COc1ccc(Br)cc1C(c1c(C(=O)O)[nH]c2ccccc12)c1c(C(=O)O)[nH]c2ccccc12,3,55*,1,7,-4,3
COCCCNC(=O)/C(C#N)=C/c1ccc(OCC(=O)O)c(OC)c1,-3,41*,-7,-3,-6,-2
COc1ccccc1C(=O)Nc1ccccc1SC(=O)c1ccccc1OC,80*,-4,-7,-4,-2,0
Cc1ccc2c(c1C)NC(C(=O)O)C1CC=CC21 (stereo not drawn),2,51*,-3,5,10,9
CNc1cccccc1=S,11,37*,-1,-19,5,-1
O=C(NCCc1ccccc1)c1ccc2nc(-c3ccco3)c(-c3ccco3)nc2c1,-19,46*,-7,-2,-2,12
Cc1ccc2nc(-c3ccc(NC(=O)COC(=O)c4ccc(Br)o4)cc3)sc2c1,0,-5,-6,4,35*,-5
COC(=O)c1ccc(CNC(=O)C2CCC(=O)N(CCCc3ccccc3)C2)cc1 (stereo not drawn),7,11,-1,-9,-11,-10
ClCc1csc(-c2ccccc2Cl)n1,-3,94*,-4,-10,5,0
COc1ccccc1/C=C/C(=O)OCC(=O)NC1CCS(=O)(=O)C1 (stereo not drawn),5,.,.,.,.,.
Cc1ccccc1NC(=O)Nc1nc2ccc(S(C)(=O)=O)cc2s1,4,-6,-10,38*,155*,-21
CCN(c1ccccc1)S(=O)(=O)c1ccc2ccccc2c1,-6,-2,-7,-4,-8,-8
O=C1CC(=O)N(Cc2ccco2)C(=O)N1,-4,37*,2,22,14,-1
Nc1nonc1-n1nnc(C(=O)N/N=C/c2ccccc2Br)c1CN1CCCC1,1,1,4,-2,7,6
Cc1ccc(C)c(S(=O)(=O)N2CCCC2CNC(=O)C(=O)NCc2ccccc2C)c1 (stereo not drawn),-3,3,0,0,-5,5
CC1(OC(=O)c2ccc(Cl)nc2)C(=O)C=C2C=C3CCCN3C=C2C1=O (stereo not drawn),-5,35*,-1,27,6,-2
CCCCNCCOCCOc1ccccc1-c1ccccc1,0,-1,-1,-4,34*,2
SMILES,PAD4 inh,GSTO1 counter,LYPLA1 inh,ZTA DNA inh,EBNA-1 inhibitor,LYPLA2 inh
CC1CN(Cc2c(O)ccc3c(=O)c(-c4ccccc4)coc23)CC(C)O1 (stereo not drawn),0,7,-1,-5,-7,-2
Cc1cc(C(=O)NC2CCCCC2)c2cc(F)ccc2n1,-4,0,2,5,2,5
COC(=O)c1cc(O)c(O)c(O)c1,5,47*,-3,-10,-2,7
CC1(C)CC2(CC(c3ccccc3F)c3ccc(O)c(O)c3O2)NC(=S)N1 (stereo not drawn),-2,44*,-5,6,-6,0
CC1=NN(c2ccccc2)C(=O)/C1=C\C=C1/N(C)c2ccccc2C1(C)C,-9,72*,-5,5,5,-5
COc1ccc(OCC(=O)NNC(=O)c2ccc3c(=O)n4c(nc3c2)CCC4)cc1,-3,37*,-6,-8,-3,-12
C[n+]1cccc(C2C(C#N)=C(N)Oc3c2ccc2ccccc32)c1 (stereo not drawn),-11,37*,6,-21,-6,5
Cc1sc2ncnc(OCC(=O)N3CCN(S(=O)(=O)c4ccc(Cl)cc4)CC3)c2c1C,3,1,-1,-7,8,7
O=C(OC[C@H]1O[C@@H](OC(=O)c2cc(O)c(O)c(OC(=O)c3cc(O)c(O)c(O)c3)c2)[C@H](OC(=O)c2cc(O)c(O)c(OC(=O)c3cc(O)c(O)c(O)c3)c2)[C@@H](OC(=O)c2cc(O)c(O)c(OC(=O)c3cc(O)c(O)c(O)c3)c2)[C@@H]1OC(=O)c1cc(O)c(O)c(OC(=O)c2cc(O)c(O)c(O)c2)c1)c1cc(O)c(O)c(OC(=O)c2cc(O)c(O)c(O)c2)c1,-55,35,0,87*,86*,17
Cc1ccsc1C=C1C(=O)c2ccccc2C1=O,-6,37*,4,1,-3,2
CCOc1ccc(C(=O)CCC(=O)Nc2cccc(S(=O)(=O)N3CCCCC3)c2)cc1,-2,.,-11,-10,.,-8
Cn1cnnc1SCC(=O)Nc1sc2c(c1C(N)=O)CCC2,-4,36*,-9,10,3,-2
CC1=NN(c2ccccc2C(=O)O)C(=O)C1N=Nc1ccccc1 (stereo not drawn),-5,36*,-3,4,2,3
NC(=O)c1ccc(N2CCN(c3ccc(O)cc3)CC2)c([N+](=O)[O-])c1,-1,10,9,-8,-10,32*
C#CCOCCOCCOCCNc1nc(N2CCN(C(=O)CCCCCCCCCCNC(=O)[C@H]([C@@H](C)CC)n3cc(CCCCN=C(N)N)nn3)CC2)nc(N2CCN(C(=O)CCCCCCCCCCNC(=O)[C@H]([C@@H](C)CC)n3cc(CCCCN=C(N)N)nn3)CC2)n1,-25,-5,-2,147*,-2,33*
O=C(CNS(=O)(=O)c1ccccc1)N1CCc2ccccc2C1,-4,6,-3,-14,-11,-1
Cc1ccc2nc(-c3cccc(N)c3)[nH]c2c1,1,2,1,4,0,8
Cc1c(C=O)c(=O)n(-c2ccccc2)n1C,-2,-1,-2,+,+,-4
CC(=O)c1c(C)[nH]c(C(=O)OCC(=O)NCc2cccs2)c1C,3,.,-1,-19,.,6
O=C(NC(=S)N(CCCCO)C1CCCCC1)c1sc2ccccc2c1Cl,1,-5,-1,6,4,-2
Cc1nnc(NC(=O)CSc2ccc(-c3ccc(Cl)cc3)nn2)s1,0,15,-4,13,10,-2
CCC(C)(O)c1[nH]c2ccc(C#N)cc2c1C (stereo not drawn),3,6,-1,12,-5,-9
